# Screening data (PubChem)
# Pf growth 96h = Primary qHTS for delayed death inhibitors of the malarial parasite plastid, 96 hour incubation; hit rate 6.9% among 320,000; Potency, µM (highest dose often 28.7 µM), actives largely listed as inhibitors; P. falciparum luciferase reporter growth, 96 h; active = well fitted inhibition curve with a large enough effect; inconclusive = small, poorly fitted or top-dose-only effect, or another doubt; inactive = no such curve, though single readings can be large or run the other way
#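 Luminescence readout: decreased luciferase signal marks inhibited growth of reporter-expressing P. falciparum in infected red cells (2% hematocrit, 0.05% parasitemia final), exposed to compound two generations (96 h, 37 C, 5% CO2).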
# SARS PLpro yeast = qHTS of Yeast-based Assay for SARS-CoV PLP. S. cerevisiae expressing SARS-CoV PLpro, growth rescue. Potency, µM (highest dose often 32.9 µM), hits mostly activators. hit rate 0.19% among 330,000. AID 485353, 2010; also: nearly all actives have a fitted effect of over 55% in size
# Pf growth 48h = Primary qHTS for delayed death inhibitors of the malarial parasite plastid, 48 hour incubation | P. falciparum luciferase growth in erythrocytes, 48 h | Potency, µM (titrated, usually from 28.7 µM), hits mostly inhibitors | hit rate 5.9% among 310,000 | AID 504832, 2011; active = well fitted inhibition curve with a large enough effect; inconclusive = small, poorly fitted or top-dose-only effect, or another doubt; inactive = no such curve, though single readings can be large or run the other way
#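 Luminescence readout; reporter = integrated firefly luciferase in P. falciparum. RBC culture at 2% hematocrit, 0.1% parasitemia final, 37 C/5% CO2; decreased signal taken as growth inhibition.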
# NS1 inh = qHTS Assay for Inhibitors of Influenza NS1 Protein Function. Potency, µM (top dose mostly 46.1 µM). hit rate 0.4% among 270,000. AID 2326, 2010; also: actives are rising curves; nearly all actives have a fitted effect of over 50% in size
#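 Read-out: OD600 growth recovery of NS1-expressing budding yeast. Cells grown overnight at 30C in -URA glucose medium, washed, resuspended and diluted 1:100 in 2% galactose assay medium, pH 6.0. Same strain lacking NS1 served as positive control.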
# Numbers stand for hits; 0 = inactive; ? = inconclusive; - = no result shown; [ ] = dose if it differs, or a comment. In the library only some 10% were active in any assay of this set; here they are far more common. Unless noted, calls follow the shape of the full dose curve.
SMILES,Pf growth 96h,SARS PLpro yeast,Pf growth 48h,NS1 inh
CCOc1cc(C(=S)N2CCCCC2)ccc1OCC(=O)NCc1ccccc1,3.7µM,0,-,0
Cc1ccc(C(=O)Nc2ccc(S(=O)(=O)N3CCc4ccccc4C3)cc2)o1,-,0,13µM,0
O=C(CSc1nc2c(sc3ccccc32)c(=O)n1CCCN1CCCC1)NCC1CCCO1 (stereo not drawn),?,0,-,0
O=C(NCc1ccco1)C(=O)c1c[nH]c2ccccc12,0,0,0,0
C#CCOCCOCCOCCNc1nc(N2CCN(C(=O)[C@H](CCCCN)n3cc(CC(C)O)nn3)CC2)nc(N2CCN(C(=O)[C@H](CCCCN)n3cc(CC(C)O)nn3)CC2)n1 (stereo partly drawn),0,0,0,-
C=C1C2(C(=O)Nc3nccs3)CCC(C2)C1(C)C (stereo not drawn),-,?,1.2µM,0
CCCCn1c(SCC(=O)Nc2cc(C)on2)nc2ccsc2c1=O,0,0,0,0
CCC(C(=O)NC1CCCC1)N(C(=O)Cn1nnc(-c2cccs2)n1)c1cnc2ccccc2c1 (stereo not drawn),0,0,11.7µM,0
Cc1cc(C(=O)Nc2cccc(-c3ccc(N4CCOCC4)nn3)c2)ccc1[N+](=O)[O-],10µM,0,?,-
COc1cccc(NC(=O)NC2(C(=O)N3CCN(C)CC3)CCCCC2)c1,0,0,0,0
Oc1ccccc1/C=N/NC(=S)NC1CC2C=CC1C2 (stereo not drawn),0.93µM,0,?,0
Cc1ccc(C(=O)NCCc2ccc(S(N)(=O)=O)cc2)cc1[N+](=O)[O-],0,0,0,-
CN(CC(=O)Nc1ccc(Cl)c(C(F)(F)F)c1)C(=O)CNC(=O)C1CCCCC1,0,0,0,-
CCn1c(SCC(=O)Nc2cccc(C)n2)nc2c1c(=O)n(C)c(=O)n2C,0,0,0,0
CC(=O)c1cccc(N(C(=O)c2ccccn2)C(C(=O)NC2CCCCC2)c2cccs2)c1 (stereo not drawn),1.65µM,?,2.62µM,0
CCOc1ccc(CCNC(=O)COC(=O)c2ccc(Br)o2)cc1OCC,?,0,0,-
CC1=C(C(=O)OC(C)C)C(c2cccc(F)c2)N2C(=O)C(C)SC2=N1 (stereo not drawn),?,0,11.7µM,?
CC(C)(C)OC(=O)C[C@@H]1C/C=C\C[C@H](CC(=O)N(CCO)Cc2ccccc2)C(=O)N[C@@H](Cc2c[nH]c3ccccc23)COC1=O,-,0,-,-
Cc1cccc(N(C(=O)c2ccc(CN3CCOCC3)o2)C(C(=O)NC(C)(C)C)c2ccc(F)cc2)c1 (stereo not drawn),?,0,8.28µM,0
CCn1cc(C2=NOC(C(=O)Nc3ccc4c(c3)OCO4)C2)c(C)n1 (stereo not drawn),0.522µM,0,?,0
N#CCC(=O)Nc1ccc(C(=O)NCCc2c[nH]c3ccccc23)cc1,7.4µM,0,13µM,0
O=C(c1ccccc1SCc1ccccc1)N1CCCCCC1,?,0,0[5.75 µM],-
Cc1ccc(S(=O)(=O)Nc2cc(C(F)(F)F)ccc2N2CCOCC2)c(C)c1,12µM,0,?,0
CCNc1nc(NCC)nc(OCCOC(C)=O)n1,4.15µM,0,0,0
Cc1cccn2c(=O)c3cc(C(=O)NCc4ccc(F)cc4)c(=N)n(CC4CCCO4)c3nc12 (stereo not drawn),2.9µM,0,4.1µM,0
SMILES,Pf growth 96h,SARS PLpro yeast,Pf growth 48h,NS1 inh
COc1ccc(-c2cc(C(=O)Nc3c(C)n(C)n(-c4ccccc4)c3=O)no2)cc1,8.28µM,0,?,-
COC(=O)C1=C(C)N=c2s/c(=C/c3cccs3)c(=O)n2C1c1cccs1 (stereo not drawn),0,0,?,0
COc1ccc(N(Cc2cc3cc(C)ccc3[nH]c2=O)C(C)=O)cc1,?,0,?,0
COc1ccc(-n2nnnc2-c2ccc(S(C)(=O)=O)cc2Cl)cc1,0,0,0,0
COCCOC(=O)C1=C(C)NC(=O)NC1c1cn(-c2ccccc2)nc1-c1cccs1 (stereo not drawn),0,0,0,0
CCCCNC(=O)C(C1CCCCC1)N(CCN(C)C)C(=O)CCCN1C(=O)NC(c2ccc(-c3ccccc3)cc2)C(C(=O)OCc2ccccc2)=C1C (stereo not drawn),-,0,-,-
Cc1cc(Cl)ccc1OCC(O)CNCCc1ccc(S(N)(=O)=O)cc1 (stereo not drawn),?,0,?,0
Cc1ccc(C)c(N(CC(=O)NC2CCCC2)C(=O)c2csnn2)c1,0,0,0,0
CCC(=O)Nc1cccc(C(=O)Nc2nccs2)c1,0,0,0,0
O=C(N1CCOCC1)N1CCN(c2nc(-c3ccc(F)cc3)cs2)CC1,7.38µM,0,0,0
COc1ccc(S(=O)(=O)N2CCN(CC(=O)Nc3cc(C(F)(F)F)ccc3Cl)CC2)cc1,0,0,4.7µM,0
C=CCSC1=N/C(=C\c2sccc2C)C(=O)S1,0,0,0,0
CCOc1cc(CNC(C)(C)C)ccc1OCC(=O)Nc1cccc(C(F)(F)F)c1,0[1.15 µM],0,6.6µM,0
O=C(c1cccs1)N1N=C(c2ccccc2)CC1c1ccccc1 (stereo not drawn),2.62µM,0,?,0
Cc1nn(-c2cccc(Cl)c2)c2nc(-c3ccncc3)cc(C(=O)N3CCOCC3)c12,6.6µM,0,?,-
COc1ccc(OCCN(C)Cc2ccccc2)cc1,0,0,0,?
C=CCN(c1ccc(C(=O)NCCCn2ccnc2)cc1)S(C)(=O)=O,9.3µM,0,0,0
O=c1ccc(-c2ccccc2)nn1Cc1ccccc1F,13.1µM,0,0,0
CC(=O)c1ccc(S(=O)(=O)N2CCc3ccccc3C2)cc1,?,0,0,0
O=S(=O)(c1cccc(F)c1)N1CCc2sccc2C1c1ccc(OC(F)(F)F)cc1 (stereo not drawn),?,0,13µM,0
COc1cc(CN(C(=O)c2cccs2)C2CCS(=O)(=O)C2)cc(OC)c1OC (stereo not drawn),?,0,0,0
O=C(N/N=C/c1ccccc1[N+](=O)[O-])c1ccc(CN2CCOCC2)cc1,9.3µM,0,0,0
CCOC(=O)CNC(=S)N(Cc1cccs1)C1CCCCC1,7.4µM,0,0,0
COc1cc(CC(=O)O)c(C(C)=O)cc1OC,3.7µM,0,0,0
CN1CCN(C(=O)c2ccccc2NS(=O)(=O)c2ccc(F)cc2)CC1,0,0,0,-
O=C(Nc1ccc(C(F)(F)F)cc1)N1CCN(c2ccnc3cc(Cl)ccc23)CC1,?,0,1.47µM,0
CC(C)(C)NC(=O)C(c1ccc(O)cc1)N(Cc1ccco1)C(=O)Cn1nnc(-c2cccs2)n1 (stereo not drawn),0,0,13.1µM,0
COc1ccc(C(=O)OCc2c(F)cccc2Cl)cc1S(=O)(=O)N1CCOCC1,?,0,?,-
CCNC(=S)/N=C(\N)Nc1nc(C)c2cc(C)ccc2n1,0,0,?,0
Cc1cnc(C(=O)O)c[n+]1[O-],0,-,0,-
